Several values for one entry are separate records, joined by “and”; a condition that tells them apart may be missing. Equal entries are not always repeated. Where a structure was tested more than once in an assay, its records may differ in their call. Activity calls are given as the source filed them. The calls were made as follows: active = hit-call score of the fitted dose curve at least 0.9, where 1 is the maximum; inactive = score below 0.9.

The values below come from PubChem BioAssay (EPA / NIEHS).

Read-out in assay [1]: Interleukin-6 (IL6), IL6 (gene 3569)
Description: BSK_CASM3C_IL6: BioMAP Diversity Plus: CASM3C Assay for Interleukin-6 (IL6) Biomarker Activity for (AID 2283040). The note with it: primary human coronary artery smooth muscle cells; actives raise or lower the signal.

Read-out in assay [2]: Tissue plasminogen activator (tPA), PLAT (gene 5327)
Description: BSK_BE3C_tPA: BioMAP Diversity Plus: BE3C Assay for Tissue plasminogen activator (tPA) Biomarker Activity (AID 2283041).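 As to outcome: tPA level quantified by ELISA one day after compound addition.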 The note with it: primary human bronchial epithelial cells; actives raise or lower the signal. In a few lines: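 Bidirectional curve fitting relative to DMSO defined activity, with tPA detected by ELISA in chemically treated human bronchial epithelial primary cells at 24 hours.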

Read-out in assay [3]: Interleukin-8 (IL8), CXCL8 (gene 3576)
The experiment in a line: BSK_CASM3C_IL8: BioMAP Diversity Plus: CASM3C Assay for Interleukin-8 (IL8) Biomarker Activity (AID 2283042).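 Also: IL-8 protein level quantified by ELISA.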 Conditions: primary human coronary artery smooth muscle cells; actives raise or lower the signal.

Read-out in assay [4]: Human Leukocyte Antigen - DR isotype (HLADR), HLA-DRA (gene 3122)
The experiment in a line: BSK_CASM3C_HLADR: BioMAP Diversity Plus: CASM3C Assay for Human Leukocyte Antigen - DR isotype (HLADR) Biomarker Activity (AID 2283043).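 Also: cell-surface HLA-DR protein level quantified by ELISA.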 The note with it: primary human coronary artery smooth muscle cells; actives raise or lower the signal.

Read-out in assay [5]: Macrophage colony-stimulating factor (MCSF), CSF1 (gene 1435)
The experiment in a line: BSK_CASM3C_MCSF: BioMAP Diversity Plus: CASM3C Assay for Macrophage colony-stimulating factor (MCSF) Biomarker Activity (AID 2283044).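 Also: M-CSF protein amount quantified by ELISA after 24 h exposure.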 Conditions: primary human coronary artery smooth muscle cells; actives raise or lower the signal.

Read-out in assay [6]: Low-density lipoprotein receptor (LDLR), LDLR (gene 3949)
Description: BSK_CASM3C_LDLR: BioMAP Diversity Plus: CASM3C Assay for Low-density lipoprotein receptor (LDLR) Biomarker Activity (AID 2283045).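 Also: LDLR protein level on the cell surface quantified by ELISA.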 The note with it: primary human coronary artery smooth muscle cells; actives raise or lower the signal.

Read-out in assay [7]: Monocyte Chemoattractant Protein-1 (MCP1), CCL2 (gene 6347)
Description: BSK_CASM3C_MCP1: BioMAP Diversity Plus: CASM3C Assay for Monocyte Chemoattractant Protein-1 (MCP1) Biomarker Activity (AID 2283046).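 Also: MCP-1 level quantified by ELISA 24 h after dosing.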 The note with it: primary human coronary artery smooth muscle cells; actives raise or lower the signal.

The nature of assay [8]: BSK_CASM3C_Proliferation: Cell Proliferation Assessment in the BioMAP Diversity Plus: CASM3C Assay (AID 2283047).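 Also: sulforhodamine B total protein stain as relative cell number at 560 nm; sub-confluent cells exposed 48 h before staining; fitted both ways against DMSO so gain or loss of cell number.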 The note with it: primary human coronary artery smooth muscle cells.
Read-out in assay [9]: Monokine induced gamma interferon (MIG), CXCL9 (gene 4283)
The experiment in a line: BSK_CASM3C_MIG: BioMAP Diversity Plus: CASM3C Assay for Monokine induced gamma interferon (MIG) Biomarker Activity (AID 2283048).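 Also: MIG protein level measured by ELISA.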 Conditions: primary human coronary artery smooth muscle cells; actives raise or lower the signal.

Read-out in assay [10]: serum amyloid A (SAA), SAA1 (gene 6288)
Description: BSK_CASM3C_SAA: BioMAP Diversity Plus: CASM3C Assay for serum amyloid A (SAA) Biomarker Activity (AID 2283049).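 Also: SAA protein level quantified by ELISA.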 Conditions: primary human coronary artery smooth muscle cells; actives raise or lower the signal.

Broadly, the AC50 is the concentration at which the activity in the assay is half-maximal. For the molecule `O=C(O)C(F)(F)C(F)(F)C(F)(F)C(F)(F)C(F)(F)C(F)(F)C(F)(F)F`, the result in assay [1], in assay [2], in assay [3], in assay [4], in assay [5] and in assay [6] was inactive. In addition, the result in assay [7], in assay [8], in assay [9] and in assay [10] was inactive. The AC50 in assay [8] is 16.6 µM (active); in assay [9], 36.6 µM (active).

Consider `OCCOc1ccccc1`, for which the outcome in assay [1], in assay [2], in [3], in assay [4], in [5] and in [6] was inactive. Also, the result in assay [7], in assay [8] and in assay [9] was inactive. Besides, the half-maximal activity concentration (AC50) in assay [10] was 20 µM (active).

As for `CCC(C)(NC(=O)c1cc(Cl)c(C)c(Cl)c1)C(=O)CCl` (stereo not drawn), the outcome in [1], in assay [3] and in [6] was inactive. For the same molecule, the half-maximal activity concentration (AC50) in [2] was 11 µM (active); in assay [4], 17.7 µM (active); in assay [5], 25.2 µM (active); in assay [7] it was 22.9 µM (active); in assay [8], 18.5 µM (active); in assay [9], 17.5 µM (active). For the same molecule, in assay [10], the AC50 is 14.4 µM (active).

Take `C#CCN1C(=O)COc2cc(F)c(N3C(=O)C4=C(CCCC4)C3=O)cc21`: the outcome in assay [1], in [2], in assay [3], in assay [4], in assay [5] and in assay [6] was inactive. The result in [7], in assay [8], in assay [9] and in [10] was inactive.

Consider `CCN(CC)C(=O)SCc1ccc(Cl)cc1`, for which the result in assay [1], in assay [2], in assay [3], in assay [4], in assay [5] and in [6] was inactive. In addition, the outcome in [7], in assay [9] and in assay [10] was inactive. In addition, the concentration at half-maximal activity (AC50) in assay [8] is 16.4 µM (active).

For `CC[C@H](C)[C@H]1O[C@]2(C=C[C@@H]1C)C[C@@H]1C[C@@H](C/C=C(\C)[C@@H](O[C@H]3C[C@H](OC)[C@@H](O[C@H]4C[C@H](OC)[C@@H](O)[C@H](C)O4)[C@H](C)O3)[C@@H](C)/C=C/C=C3\CO[C@@H]4[C@H](O)C(C)=C[C@@H](C(=O)O1)[C@]34O)O2` (tested in a mixture with another compound), the AC50 in assay [1] is 13.9 µM (active); in [2], 5.27 µM (active); in assay [3] it was 17.4 µM (active); in [4], 9.73 µM (active); in [5], 20 µM (active); in assay [7], 11.7 µM (active). Also, the AC50 was 6.85 µM (active) in [8] and 29.7 µM (active) in assay [9]. The result in assay [6] and in assay [10] was inactive.

As to `Cc1cc(C)nc(NC(=O)NS(=O)(=O)c2ccccc2C(=O)OC2COC2)n1`, the result in assay [1], in assay [2], in assay [3], in assay [4], in assay [5] and in assay [6] was inactive. Further, the result in [7], in [8], in assay [9] and in assay [10] was inactive.

In the case of `ClC1C(Cl)C(Cl)C(Cl)C(Cl)C1Cl` (stereo not drawn), the result in [1], in [2], in assay [3], in assay [4], in assay [5] and in assay [6] was inactive. Also, the result in assay [7], in [8], in assay [9] and in [10] was inactive. The AC50 in [5] is 32.4 µM (active); in assay [6] it was 27.8 µM (active); in assay [8], 20 µM (active) and 29.6 µM (active); in assay [10], 34.8 µM (active).

On to `COP(=S)(OC)Oc1ccc(SC)c(C)c1`, for which the outcome in assay [1], in assay [2], in assay [3], in assay [4], in [5] and in assay [6] was inactive. Also, the outcome in assay [7], in assay [8], in assay [9] and in [10] was inactive.

On to `C[C@H]1[C@H](c2ccc(Cl)cc2)SC(=O)N1C(=O)NC1CCCCC1`, for which the figures for the AC50 in assay [1] and in [8] were 7.98 µM (active) and 20 µM (active), respectively. Besides, the result in [2], in assay [3], in assay [4], in [5], in assay [6] and in [7] was inactive. The outcome in assay [9] and in [10] was inactive.

As for `CCC(C)Nc1c([N+](=O)[O-])cc(C(C)(C)C)cc1[N+](=O)[O-]` (stereo not drawn), the outcome in [1], in assay [2], in assay [3], in [4], in assay [5] and in assay [6] was inactive. For the same molecule, the outcome in assay [7], in assay [8], in assay [9] and in assay [10] was inactive.

Turning to `O=C1c2ccccc2C(=O)N1SC(Cl)(Cl)Cl`, the concentration at half-maximal activity (AC50) in assay [1] is 30.3 µM (active); in [3] it was 38.6 µM (active); in assay [4], 28.7 µM (active); in assay [5] it was 16 µM (active); in assay [7], 30 µM (active); in [8], 18.8 µM (active). The AC50 in assay [9] is 30.4 µM (active). The result in assay [2], in [6] and in assay [10] was inactive.

Regarding `O=S1OCC2C(CO1)C1(Cl)C(Cl)=C(Cl)C2(Cl)C1(Cl)Cl` (stereo not drawn), the result in assay [1] and in [6] was inactive. The AC50 in [2] was 21.5 µM (active); in assay [3] it was 29.6 µM (active); in assay [4], 32.5 µM (active); in assay [5], 31.5 µM (active); in [7], 31.7 µM (active); in assay [8], 32.7 µM (active). In addition, the half-maximal activity concentration (AC50) is 32.1 µM (active) in assay [9] and 32.7 µM (active) in assay [10].

Regarding `O=S(=O)(O)C(F)(F)C(F)(F)C(F)(F)C(F)(F)C(F)(F)C(F)(F)C(F)(F)C(F)(F)F`, the outcome in [1], in assay [2], in [3], in assay [4], in [5] and in [6] was inactive. The result in [7], in assay [8], in [9] and in assay [10] was inactive. In addition, the AC50 in [2] was 15.3 µM (active) and 16 µM (active) and 25.9 µM (active); in assay [9] it was 47.3 µM (active) and 52.5 µM (active).

Regarding `COc1cc(OC)nc(NC(=O)NS(=O)(=O)c2cc(NC=O)ccc2C(=O)N(C)C)n1`, the result in assay [1], in assay [2], in assay [3], in assay [4], in assay [5] and in [6] was inactive. In addition, the outcome in assay [7], in assay [8], in assay [9] and in [10] was inactive.

With `[2H]C1([2H])[n+]2ccccc2-c2cccc[n+]2C1([2H])[2H]`, the result in assay [1], in assay [2], in [3], in [4], in [5] and in assay [6] was inactive. Moreover, the outcome in assay [9] and in [10] was inactive. Besides, the results for the half-maximal activity concentration (AC50) in [7] and in assay [8] were 0.156 µM (active) and 10.6 µM (active), respectively.

Turning to `O=C(O)CCCOc1ccc(Cl)cc1Cl`, the result in [1], in [2], in assay [3], in assay [4], in assay [5] and in [6] was inactive. Moreover, the result in assay [7], in assay [8], in assay [9] and in assay [10] was inactive.
